MEKK2 mut-MEK5 = signal of MEK5 binding to mutant human MEKK2 PB1 domain; bead flow cytometry, Alexa488-MEK5 binding to MEKK2 mutant; percent response, % at 10 µM; 0.35% of 290,000 active; in the data active = percent response above about 24%, passing the limit was not always enough
NRP1-CendR mod = modulators of CendR peptide binding to human neuropilin-1; O14786; FAM-RPARPAR peptide binding to NRP-1, fluorescence polarization; inhibition, % at 25 µM; 0.85% of 360,000 active; AID 602438;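 active = inhibition or corrected inhibition above about 18%, plus a signal ratio from 0.5 to 1.5, limit read from the data, passing the limit was not always enough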
MEKK3 PB1 HTS = MEKK3-MEK5 PB1 interaction, increase or decrease; bead-based flow cytometry, Alexa488-MEK5 binding to MEKK3; actives lie on both sides; 0 = blocked by unlabeled MEK5, 100 = vehicle; binding response (% of control), % at 10 µM; 1.4% of 290,000 active; AID 1529;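 active = binding response more than 3 SD above or below the average of its plate-row segment, actives on both sides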;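 also: Alexa488 bead fluorescence after subtracting the streptavidin-only scavenger bead signal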
Target sequence (Q99759 whole entry, looked up): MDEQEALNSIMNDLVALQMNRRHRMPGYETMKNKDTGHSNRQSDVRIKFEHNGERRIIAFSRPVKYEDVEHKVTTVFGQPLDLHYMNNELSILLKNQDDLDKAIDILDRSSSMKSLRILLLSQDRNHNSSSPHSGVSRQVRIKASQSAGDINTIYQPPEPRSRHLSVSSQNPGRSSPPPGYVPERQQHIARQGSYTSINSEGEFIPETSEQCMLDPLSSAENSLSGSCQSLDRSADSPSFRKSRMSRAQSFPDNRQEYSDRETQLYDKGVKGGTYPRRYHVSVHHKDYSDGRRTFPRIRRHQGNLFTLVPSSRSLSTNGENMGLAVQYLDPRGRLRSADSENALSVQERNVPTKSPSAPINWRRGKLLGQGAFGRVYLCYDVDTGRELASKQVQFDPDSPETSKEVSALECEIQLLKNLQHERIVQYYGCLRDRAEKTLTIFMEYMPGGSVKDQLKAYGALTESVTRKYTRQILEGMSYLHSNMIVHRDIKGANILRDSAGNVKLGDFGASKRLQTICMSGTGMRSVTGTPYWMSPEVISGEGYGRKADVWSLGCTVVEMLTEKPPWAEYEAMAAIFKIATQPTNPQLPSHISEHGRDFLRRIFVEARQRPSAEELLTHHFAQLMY
SKN-1 inh = blocks SKN-1 activity in C. elegans; C. elegans VP596 Pgst-4::GFP/RFP ratio, acrylamide-induced, 24 h; inhibition, % at 21.8 µM; 0.49% of 360,000 active; AID 624304;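 active = interference check ratio from 0.5 to 1.5 plus GFP to RFP signal ratio inhibition reaching or exceeding a fixed threshold, cut at about 30% in these data, passing the limit was not always enough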
MEKK2 WT-MEK5 = raises or lowers MEK5 binding to wildtype human MEKK2 PB1 domain; bead flow cytometry, Alexa488-MEK5 binding to MEKK2 WT; actives lie on both sides; binding response (% of control), % at 10 µM; 1.1% of 290,000 active; in the data active = binding response below about 67% or above about 130%
MEKK2wt confirm = raises or lowers MEK5 binding to wildtype human MEKK2, retest | shares compounds with MEKK3 PB1 HTS | bead flow cytometry, Alexa488-MEK5 binding to MEKK2 WT; actives lie on both sides | binding response (% of control), % at 10 µM | 2.4% of 5,900 active | AID 1892; in the data active = binding response below about 16% or above about 210%; inactive = in between
MEKK2mut-MEK5 = signal of MEK5 binding to mutant human MEKK2, retest. shares compounds with MEKK3 PB1 HTS. 2% of 5,900 active. bead flow cytometry, Alexa488-MEK5 binding to MEKK2 mutant. percent response, % at 10 µM; in the data active = percent response mostly above about 71%, no sharp cut-off; inactive = mostly below about 38%;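 also: higher means compound restores mutant binding toward wildtype level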
MEKK3 confirm = MEKK3-MEK5 PB1 inhibition, single concentration confirmation. shares compounds with MEKK3 PB1 HTS. bead flow cytometry, Alexa488-MEK5 binding to MEKK3; active compounds read low. binding response (% of control), % at 10 µM. 1.8% of 5,900 active. AID 1894;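 active = binding response below 72% of control, or above a set upper limit, though filed actives all read lower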;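 also: 100% = DMSO only wells and 0% = binding blocked by excess unlabeled MEK5; lower values mean stronger disruption of MEK5 binding to MEKK3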
* marks the source's active call; other numbers are inactive results; . = no result given; [ ] = remark or other dose. Compounds with a hit are over-represented: about 3.2% of the library has one in this group of screens.

SMILES	MEKK2 mut-MEK5	NRP1-CendR mod	MEKK3 PB1 HTS	SKN-1 inh	MEKK2 WT-MEK5	MEKK2wt confirm	MEKK2mut-MEK5	MEKK3 confirm
CC(=O)c1cccc(N(C(=O)c2cnccn2)C(C(=O)NCc2ccccc2)c2ccco2)c1 (stereo not drawn)	9.0	3.5	124.0*	-5.0	118.0	100.0	5.0	97.0
C[C@H](CO)N1C[C@H](C)[C@H](CN(C)C(=O)c2ccccc2)OCc2ccccc2-c2c(n(C)c3ccccc23)C1=O	.	-10.1	.	-2.1	.	.	.	.
COc1cc2sc3cc(NCc4ccc(C)o4)ccc3c(=O)c2cc1OC	.	12.4	.	36.6*	.	.	.	.
CCOC(=O)C1=C(COC(=O)c2cc([N+](=O)[O-])ccc2Cl)NC(=O)NC1C (stereo not drawn)	.	6.1	.	7.1	.	.	.	.
CCCSc1ncnc2sc(C)c(C)c12	-46.0	6.3	4.0*[inhibitor]	8.0	8.0*[inhibitor]	10.0*[inhibitor]	-37.0	52.0*
Cc1c2ccccc2nc2c(F)c(N(C)C)c(F)c(F)c12	0.0	123.9	145.0*	21.5	100.0	97.0	-2.0	101.0
c1ccc(SC23CCCCN(CCC2)[C@]32CO2)cc1 (stereo partly drawn)	.	-13.8	.	-4.1	.	.	.	.
Cc1ccc(Nc2nc(NCC3CCCO3)nc(N)c2[N+](=O)[O-])cc1C (stereo not drawn)	-1.0	-26.3	74.0*[inhibitor]	-0.4	95.0	106.0	5.0	102.0
COc1ccc2c(C)c(C)c(=O)oc2c1OC	-26.0	14.7	2.0*[inhibitor]	5.3	0.0*[inhibitor]	104.0	-1.0	101.0
O=C(O)C1Cc2[nH]cnc2C(c2ccccc2O)N1 (stereo not drawn)	-1.0	9.3	60.0*[inhibitor]	3.0	92.0	96.0	-2.0	96.0
COCc1[nH][nH]c(=O)c1C=Nc1ccccc1	.	11.6	.	12.6	.	.	.	.
CCc1nc2ccc(C(=O)NCc3ccccc3OC)cn2c1N(CC)CCOC	.	0.2	.	-3.1	.	.	.	.
CCn1cc(C=C2C(=O)c3ccccc3C2=O)c2ccccc21	-4.0	29.0	68.0	-3.1	33.0*[inhibitor]	39.0	-26.0	84.0
COC(=O)c1sc(-c2cccs2)cc1N	10.0	6.1	119.0	-2.8	106.0	.	.	.
CCOC(=O)CSC1=N/C(=C\c2cccnc2)C(=O)N1c1ccc(OC)cc1	-2.0	7.4	94.0	0.5	94.0	.	.	.
Cc1ccc(C2CC(c3cccs3)=NN2S(=O)(=O)c2ccc(C)cc2)cc1 (stereo not drawn)	9.0	-38.4	102.0	10.3	61.0*[inhibitor]	94.0	-1.0	101.0
CCOc1ccc2c(C)c(C)c(=O)oc2c1OCC	2.0	-15.2	94.0	-7.0	93.0	.	.	.
CCC1(c2ccccc2)NC(=S)N(c2cccc(C)c2C)N1 (stereo not drawn)	1.0	0.6	129.0*	13.1	105.0	101.0	-10.0	99.0
CCC(CO)N=CC1=C(O)CC(c2ccccc2)CC1=O (stereo not drawn)	12.0	6.0	108.0	-9.3	106.0	.	.	.
O=C(NNC(=S)Nc1cccc2ccccc12)c1cccc(Br)c1	-7.0	6.2	80.0*[inhibitor]	-8.2	85.0	90.0	-7.0	91.0
Cc1ccc(/C=N/NC(=O)c2cccs2)o1	1.0	-0.6	128.0*	-8.2	110.0	104.0	8.0	103.0
CCn1cc(C(=O)N2CCCC(C(=O)c3cccc(C(F)(F)F)c3)C2)cn1 (stereo not drawn)	.	-47.7	.	-3.2	.	.	.	.
OC(c1ccc(F)cc1)c1nc(-c2ccncc2)cs1 (stereo not drawn)	.	1.9	.	-12.0	.	.	.	.
CC(C)(C)C(=O)N1CCC2CC1c1cc(Cl)ccc12 (stereo not drawn)	.	-5.6	.	3.5	.	.	.	.
CCc1nnc(NC(=O)CSc2ccc(-c3cccs3)nn2)s1	-11.0	-7.0	90.0	-8.5	83.0	.	.	.
SMILES	MEKK2 mut-MEK5	NRP1-CendR mod	MEKK3 PB1 HTS	SKN-1 inh	MEKK2 WT-MEK5	MEKK2wt confirm	MEKK2mut-MEK5	MEKK3 confirm
CCOC(=O)N1CCN(C(=O)CN(c2ccccc2OC)S(=O)(=O)c2ccc(C)cc2)CC1	-25.0	11.0	12.0*[inhibitor]	3.8	18.0*[inhibitor]	100.0	0.0	103.0
CC1(OC(=O)C2CCCC2)C(=O)C=C2C=C(c3ccsc3)N(CCN3CCOCC3)C=C2C1=O (stereo not drawn)	4.0	.	120.0	.	146.0*	103.0	0.0	99.0
CC1(C)CC2CC(C)(CN2C(=O)C23CCC(C)(C(=O)C2)C3(C)C)C1 (stereo not drawn)	0.0	4.4	128.0*	3.4	102.0	92.0	-8.0	97.0
O=S1(=O)CC(N2CC=CC2)CN1Cc1ccc(F)cc1 (stereo not drawn)	.	-0.1	.	10.0	.	.	.	.
CC(=O)c1ccc2c(c1)N(CCCN1CCC(CCO)CC1)c1ccccc1S2	.	7.6	.	-6.9	.	.	.	.
CSc1nc2ccccc2n1CC(=O)Nc1c(C)cccc1C	6.0	9.6	49.0*[inhibitor]	0.6	71.0	100.0	-4.0	97.0
O=[N+]([O-])c1ccc(C2=NN(c3ccccc3)C(c3ccco3)C2)cc1 (stereo not drawn)	124.0*	-165.2	107.0	29.6	33.0*	83.0	-33.0	93.0
O=C(NCc1ccc2c(c1)OCO2)C(C(=O)c1ccccc1)n1cc(Cl)ccc1=O (stereo not drawn)	1.0	19.5	132.0*	6.5	106.0	101.0	-3.0	102.0
CCCN1C(=O)/C(=C/C=C2\N(CC)c3ccccc3C2(C)C)SC1=S	151.0*	124.2	68.0*[inhibitor]	77.8	134.0	71.0	-14.0	90.0
CC(NC(=O)Nc1ccc([N+](=O)[O-])cc1)C(c1ccccc1)N1CCOCC1 (stereo not drawn)	-1.0	-0.6	98.0	10.3	96.0	.	.	.
COC(=O)c1sc(-c2ccc(Cl)cc2)cc1NC(=O)c1ccccc1C(=O)O	-14.0	-63.4	66.0*[inhibitor]	-7.4	67.0	104.0	3.0	105.0
Cc1csc(SCC(=O)NCc2ccccc2)n1	-1.0	-3.0	101.0	-7.1	102.0	.	.	.
COc1ccc(CCNc2nc(-c3ccc(F)cc3)c(CC(=O)O)s2)cc1OC	3.0	-63.8	98.0	17.6	94.0	.	.	.
Cn1cccc1C(=O)OCc1ccc(C(C)(C)C)cc1	-2.0	-42.4	101.0	22.1	100.0	.	.	.
